Measured values: PubChem BioAssay (NCI)
Compounds without any hit were thinned out: in the full panel of roughly 83,000, 20% have a hit.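 Single-dose data. Exposure time 48 hours. Values below 10 considered active.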 Calls of active or inactive are those of the source.

Legend:
Assay in all cases: NCI-60 one-dose screen, 48 h (100 = growth as untreated, 0 = no growth, -100 = all killed)
Details in all cases: 10 µM unless noted
HCT-15 colon = tested on: HCT-15 colon
HT29 colon = tested on: HT29 colon
SNB-75 CNS = tested on: SNB-75 CNS
SNB-19 CNS = tested on: SNB-19 CNS
U251 CNS = tested on: U251 CNS
PC-3 prostate = tested on: PC-3 prostate
SK-MEL-5 melanoma = tested on: SK-MEL-5 melanoma
UACC-62 melanoma = tested on: UACC-62 melanoma
LOX IMVI melanoma = tested on: LOX IMVI melanoma
SK-MEL-28 melanoma = tested on: SK-MEL-28 melanoma
SK-MEL-2 melanoma = tested on: SK-MEL-2 melanoma
EKVX NSCLC = tested on: EKVX NSCLC
SN12C renal = tested on: SN12C renal
UO-31 renal = tested on: UO-31 renal
TK-10 renal = tested on: TK-10 renal
ACHN renal = tested on: ACHN renal
CAKI-1 renal = tested on: CAKI-1 renal
A498 renal = tested on: A498 renal
CCRF-CEM leukemia = tested on: CCRF-CEM leukemia
MOLT-4 leukemia = tested on: MOLT-4 leukemia

Measured: growth

COc1ccc(-c2ccc(NNC(=O)c3ccc(F)cc3)nn2)cc1OC
inactive: HCT-15 colon 64.1% | HT29 colon 59.7% | SNB-19 CNS 68.3% | U251 CNS 77.1% | PC-3 prostate 73.5% | SK-MEL-5 melanoma 71.6% | UACC-62 melanoma 88.6% | LOX IMVI melanoma 44.2% | SK-MEL-28 melanoma 101% | SK-MEL-2 melanoma 93.5% | EKVX NSCLC 40.5% | SN12C renal 57.1% | UO-31 renal 34.8% | TK-10 renal 43.7% | ACHN renal 54.8% | CAKI-1 renal 17.3% | CCRF-CEM leukemia 79.5% | MOLT-4 leukemia 60.2%
active: SNB-75 CNS 8.18% | A498 renal 2.09%

C=C(C)[C@@H]1CC[C@]2(COCCC#N)CC[C@]3(C)[C@H](CC[C@@H]4[C@@](C)(CCCNCCC#N)[C@H](C(=C)C)CC[C@]43C)[C@@H]12
inactive: HCT-15 colon 35.7% [100 µM] | SNB-75 CNS 40.8% [100 µM] | SNB-19 CNS 59% [100 µM] | PC-3 prostate 20.1% [100 µM] | UACC-62 melanoma 29.8% [100 µM] | SK-MEL-2 melanoma 10% [100 µM] | EKVX NSCLC 92.9% [100 µM] | SN12C renal 27.9% [100 µM] | UO-31 renal 15.3% [100 µM] | TK-10 renal 49.7% [100 µM] | ACHN renal 11.4% [100 µM] | CAKI-1 renal 27% [100 µM] | A498 renal 90.5% [100 µM]
active: HT29 colon 2.94% [100 µM] | U251 CNS 5.95% [100 µM] | SK-MEL-5 melanoma 2.58% [100 µM] | LOX IMVI melanoma -74.4% [100 µM] | SK-MEL-28 melanoma -37.3% [100 µM] | CCRF-CEM leukemia 1.32% [100 µM] | MOLT-4 leukemia 2.22% [100 µM]

C#C[C@]1(O)CC[C@H]2[C@@H]3CC=C4c5nc(Nc6ccc(OC)cc6OC)sc5CC[C@]4(C)[C@H]3CC[C@@]21C
inactive: SNB-19 CNS 31.2% | EKVX NSCLC 24.7% | SN12C renal 37.6% | UO-31 renal 13.2% | TK-10 renal 51.3% | ACHN renal 32.6% | CAKI-1 renal 26.4% | CCRF-CEM leukemia 16.9%
active: HCT-15 colon -39.1% | HT29 colon -12.8% | SNB-75 CNS -53.6% | U251 CNS -2.51% | PC-3 prostate -3.17% | SK-MEL-5 melanoma -92.2% | UACC-62 melanoma -36.8% | LOX IMVI melanoma -78.3% | SK-MEL-28 melanoma -49.1% | SK-MEL-2 melanoma -10.1% | A498 renal -56% | MOLT-4 leukemia 4.56%

CCCC[C@@H](C=O)NC(=O)[C@H](CC(C)C)NC(=O)[C@H](CC(C)C)NC(=O)OCc1ccccc1
active: HCT-15 colon 8.85% | HT29 colon -19.4% | SNB-75 CNS -45.1% | U251 CNS 5.84% | PC-3 prostate 5.37% | SK-MEL-5 melanoma -71% | UACC-62 melanoma -38% | LOX IMVI melanoma -65.2% | SK-MEL-28 melanoma -21.7% | EKVX NSCLC -14.2% | SN12C renal 2.11% | TK-10 renal -20.2% | CAKI-1 renal 4.61% | A498 renal -47.6% | CCRF-CEM leukemia -26.5% | MOLT-4 leukemia -11.7%
inactive: SNB-19 CNS 22.1% | SK-MEL-2 melanoma 13.4% | UO-31 renal 23.8% | ACHN renal 25.3%

CC1(C)CC[C@]2(C(=O)O)CC[C@]3(C)C(=CC[C@@H]4[C@@]5(C)C/C(=C/c6ccco6)C(=O)C(C)(C)[C@@H]5CC[C@]43C)[C@@H]2C1
active: HCT-15 colon -38.6% [100 µM] | HT29 colon -56.7% [100 µM] | SNB-75 CNS -15.6% [100 µM] | SNB-19 CNS -9.61% [100 µM] | U251 CNS -36.1% [100 µM] | PC-3 prostate -16% [100 µM] | SK-MEL-5 melanoma -75.8% [100 µM] | UACC-62 melanoma -89.7% [100 µM] | LOX IMVI melanoma -95.1% [100 µM] | SK-MEL-28 melanoma -79.5% [100 µM] | SK-MEL-2 melanoma -69.3% [100 µM] | EKVX NSCLC -19.6% [100 µM] | SN12C renal -52.3% [100 µM] | UO-31 renal -98.1% [100 µM] | TK-10 renal -19.1% [100 µM] | ACHN renal -71.8% [100 µM] | CAKI-1 renal -35% [100 µM] | A498 renal -42.5% [100 µM] | CCRF-CEM leukemia 4.17% [100 µM] | MOLT-4 leukemia 2.21% [100 µM]

c1ccc(-c2n[nH]c(-c3ccccn3)n2)nc1
inactive: HCT-15 colon 96.4% | HT29 colon 108% | SNB-75 CNS 101% | SNB-19 CNS 99.5% | U251 CNS 110% | PC-3 prostate 94.4% | SK-MEL-5 melanoma 102% | UACC-62 melanoma 104% | LOX IMVI melanoma 115% | SK-MEL-28 melanoma 149% | SK-MEL-2 melanoma 108% | EKVX NSCLC 98.5% | SN12C renal 111% | UO-31 renal 93.8% | TK-10 renal 116% | ACHN renal 107% | CAKI-1 renal 81.1% | A498 renal 224% | CCRF-CEM leukemia 103% | MOLT-4 leukemia 128%

CCN(CC)CCCC(C)Nc1ccnc2cc(Cl)c(SCc3ccccc3)cc12 (stereo not given)
inactive: SN12C renal 20.4%
active: HCT-15 colon -68.8% | HT29 colon -56.4% | SNB-75 CNS -86.2% | SNB-19 CNS -34.9% | U251 CNS -54.3% | PC-3 prostate -7.16% | SK-MEL-5 melanoma -94.9% | UACC-62 melanoma -90.8% | LOX IMVI melanoma -90.9% | SK-MEL-28 melanoma -82.5% | SK-MEL-2 melanoma -71.1% | EKVX NSCLC 3.57% | UO-31 renal -84.1% | TK-10 renal -30.8% | ACHN renal -89.2% | CAKI-1 renal -62.2% | A498 renal -90.1% | CCRF-CEM leukemia -25.9% | MOLT-4 leukemia -29.3%

CCOC(=O)C1=C(C(=O)c2ccc(Br)cc2)C(c2ccc(Br)cc2)NC(=S)N1 (stereo not given)
inactive: HCT-15 colon 99% | HT29 colon 104% | SNB-75 CNS 93.1% | SNB-19 CNS 100% | U251 CNS 95.8% | PC-3 prostate 98.1% | SK-MEL-5 melanoma 103% | UACC-62 melanoma 94.8% | LOX IMVI melanoma 94% | SK-MEL-28 melanoma 105% | SK-MEL-2 melanoma 110% | EKVX NSCLC 104% | SN12C renal 98.3% | UO-31 renal 76.8% | TK-10 renal 130% | ACHN renal 97.6% | CAKI-1 renal 86% | A498 renal 90.6% | CCRF-CEM leukemia 114% | MOLT-4 leukemia 114%

CCC(C)[C@H](NC(=O)NC(=O)NC(=O)CI)C(=O)OC (stereo not given in full)
inactive: HCT-15 colon 14.9% | HT29 colon 42.3% | SNB-75 CNS 92.1% | SNB-19 CNS 93.8% | U251 CNS 93.2% | PC-3 prostate 93.3% | SK-MEL-5 melanoma 91.5% | UACC-62 melanoma 88.9% | SK-MEL-28 melanoma 87.7% | SK-MEL-2 melanoma 86.1% | EKVX NSCLC 102% | SN12C renal 89.3% | TK-10 renal 91.8% | ACHN renal 57.3% | A498 renal 89.1%
active: LOX IMVI melanoma -79.2% | UO-31 renal -21.3% | CAKI-1 renal -59.6% | CCRF-CEM leukemia -46.2% | MOLT-4 leukemia -16.7%

C=C1C(=O)O[C@H]2[C@H]1CC/C(COC(=O)NCc1ccc(Cn3c(=O)sn(-c4ccc(Cl)cc4)c3=O)cc1)=C\CC[C@@]1(C)O[C@@H]21
inactive: HCT-15 colon 54.5% | HT29 colon 37.8% | SNB-75 CNS 79.7% | SNB-19 CNS 91.9% | U251 CNS 90.2% | PC-3 prostate 76.2% | SK-MEL-5 melanoma 97.6% | UACC-62 melanoma 76.5% | LOX IMVI melanoma 58.4% | SK-MEL-28 melanoma 101% | SK-MEL-2 melanoma 88.2% | EKVX NSCLC 99.6% | SN12C renal 70.4% | UO-31 renal 57.7% | TK-10 renal 45% | ACHN renal 65.5% | CAKI-1 renal 61% | A498 renal 107% | MOLT-4 leukemia 23.2%
active: CCRF-CEM leukemia 0.529%

CCn1cc(-c2ccnc(NCCNS(=O)(=O)c3ccc(Br)cc3)c2)c(-c2cccc(OC)c2)n1
inactive: HCT-15 colon 69.2% | HT29 colon 56.5% | SNB-75 CNS 81.7% | SNB-19 CNS 83.2% | U251 CNS 58.8% | PC-3 prostate 41.7% | SK-MEL-5 melanoma 64% | UACC-62 melanoma 71% | LOX IMVI melanoma 94.2% | SK-MEL-28 melanoma 100% | SK-MEL-2 melanoma 90.8% | EKVX NSCLC 77% | SN12C renal 77% | UO-31 renal 45.6% | TK-10 renal 83.2% | ACHN renal 82.6% | CAKI-1 renal 66.1% | A498 renal 66.2% | CCRF-CEM leukemia 43.2% | MOLT-4 leukemia 34.8%

NC(=S)Cc1ccccc1
inactive: HCT-15 colon 97.3% | HT29 colon 101% | SNB-75 CNS 88% | SNB-19 CNS 98.2% | U251 CNS 100% | PC-3 prostate 102% | SK-MEL-5 melanoma 100% | UACC-62 melanoma 93.9% | SK-MEL-28 melanoma 105% | SK-MEL-2 melanoma 103% | EKVX NSCLC 97.9% | SN12C renal 94.7% | UO-31 renal 84.4% | TK-10 renal 94.3% | ACHN renal 98.1% | CAKI-1 renal 89.1% | A498 renal 73.6% | CCRF-CEM leukemia 105% | MOLT-4 leukemia 103%
active: LOX IMVI melanoma 0.449%

CCN(CC)CCCC(C)Nc1c2ccc(C)cc2nc2ccc(OC)cc12 (stereo not given)
inactive: HCT-15 colon 18.2% | SNB-75 CNS 41% | SNB-19 CNS 43.7% | U251 CNS 31.2% | PC-3 prostate 30.9% | SK-MEL-5 melanoma 82.1% | UACC-62 melanoma 74.4% | SK-MEL-28 melanoma 62.1% | SK-MEL-2 melanoma 39.2% | EKVX NSCLC 42.3% | SN12C renal 43.3% | TK-10 renal 15.4% | ACHN renal 25.5% | CAKI-1 renal 38% | A498 renal 70.2% | CCRF-CEM leukemia 30.9%
active: HT29 colon -26.1% | LOX IMVI melanoma -70.8% | UO-31 renal -16.5% | MOLT-4 leukemia 9.16%

Cn1c(=O)c(C#N)c(-c2ccco2)n2c(S(=O)(=O)Cc3ccccc3)nnc12
inactive: HCT-15 colon 78.3% | HT29 colon 92.5% | SNB-75 CNS 97.8% | SNB-19 CNS 115% | U251 CNS 82.8% | PC-3 prostate 112% | SK-MEL-5 melanoma 90.1% | UACC-62 melanoma 75.5% | LOX IMVI melanoma 92.3% | SK-MEL-28 melanoma 99.1% | SK-MEL-2 melanoma 58.5% | EKVX NSCLC 99.7% | SN12C renal 110% | UO-31 renal 41.4% | TK-10 renal 78.3% | ACHN renal 65.9% | CAKI-1 renal 82.4% | A498 renal 84.8% | CCRF-CEM leukemia 77.4% | MOLT-4 leukemia 102%
